In PubChem BioAssay AID1566 (Sanford-Burnham Center for Chemical Genomics, 2009):
The campaign covered roughly 290,000 compounds. About 1,800 (0.62%) were called active. Cut-off read from the data, not from the text of the source: active = inhibition above about 50%; inactive = the rest. This excerpt belongs to a sample that is enriched for actives.

Test: inhibition of NOD2-driven NF-kB reporter – cell-based, luminescence, uHTS, HEK293 (AID 1566)
Conditions: HEK293 NOD2/NF-kB luciferase reporter, at 4 µM, hits give high values

inhibition, active:
O=C(CC(Nc1ccc(Cl)cc1Cl)C(=O)O)c1ccccc1 (centres undefined) 61.2%
O=C(O)COc1ccc(-c2nccc(-c3cccs3)n2)cc1 55.9%
COc1ccccc1C(=O)Nc1ccc(C(=O)Nc2ccccc2C(=O)O)cc1 59.6%
Cc1ccc2[nH]c(=O)c3cc(C(=O)N(C)C4CCCCC4)sc3c2c1 56.8%
COC(=O)Cc1ccc(NC(=O)c2ccc(C(C)(C)C)cc2)cc1 70.7%
CCCCCCCCCc1nc2sc3c(c2c(=O)n1NC(=O)c1ccc([N+](=O)[O-])cc1)CC(C)(C)OC3 57%
CC(=O)c1sc(NC(=O)C2(F)C(F)(F)C(F)(F)C(F)(F)C(F)(F)C2(F)F)nc1C 55.2%
Cc1cc(C(=O)COC(=O)C2CC2)c(C)n1-c1ccc(F)cc1 60.3%
COc1cc(CC(=O)Nc2nc(-c3ccc(F)c(F)c3)cs2)cc(OC)c1OC 58.7%
O=C(N/N=C/c1ccc([N+](=O)[O-])o1)C1CCCC1 60.2%
COc1cccc(-c2nc3c(c(SCC(=O)N4CCOCC4)n2)Cc2c(CO)cnc(C)c2O3)c1 52.5%
O=c1c2ccccc2cnn1-c1nc2ccccc2[nH]1 87.6%

inhibition, inactive:
Cc1ccc(C)c(NC(=O)CCN2C(=O)c3ccccc3C2=O)c1 -5.3%
COc1ccc(NC(=O)c2cc3ccccc3cc2OC)cc1 -18.7%
CC(C)(C)c1ccc(S(=O)(=O)N2CCC(c3nc4ccc(Cl)cc4[nH]3)CC2)cc1 -18.9%
O=C(c1ccc(Cl)c([N+](=O)[O-])c1)N1CCN(c2ccccn2)CC1 6.3%
N#CC(c1nc2ccccc2nc1N1CCCC1)S(=O)(=O)c1ccccc1 (centres undefined) -3.3%
CC(=O)Nc1cc2nn(-c3ccccc3)nc2cc1Cl -133%
N#CC1=C(SCC(=O)Nc2ccc(C(=O)O)cc2)NC(=O)CC1c1ccco1 (centres undefined) -4.5%
COc1ccccc1/C=N/NC(=O)c1sc(C)nc1C 6.4%
CCC(CC)N1CCN(S(=O)(=O)c2ccc(OC)cc2)CC1 -0.3%
CCN1CCN(C2=C(NS(=O)(=O)c3ccc(C)cc3)C(=O)c3ccccc3C2=O)CC1 38%
CCOC(=O)N1CCN(C(=O)c2ccc(Cn3c(=S)[nH]c4cc(C(=O)OC)ccc4c3=O)cc2)CC1 24.9%
Cc1cc(/C=c2/sc3nc4ccccc4n3c2=O)c(C)n1-c1ccccn1 3.6%
Cc1cnnn1-c1cccc([N+](=O)[O-])c1 -9.2%
NC(=O)CC(NC(=O)Cc1ccc(Br)cc1)c1ccc(NCCN2CCOCC2)c([N+](=O)[O-])c1 (centres undefined) -1.2%
O=C(Oc1cccc2cccnc12)c1cccc([N+](=O)[O-])c1 11.2%
Cc1cc2cc(CNC(=S)Nc3ccc(OC(F)F)cc3)ccc2[nH]1 4.6%
COc1ccc(S(=O)(=O)N2CCN(C3CCCC(C)C3)CC2)cc1 (centres undefined) -12.3%
COC(=O)c1ccc(C(=O)NC(=S)Nc2nc3c(s2)CCCC3)cc1 5.1%
C=C(C)COc1ccc(-c2nc(N)nc(C)c2-c2ccc(OC)cc2)c(O)c1 20.5%
CCOc1ccc(N2C(N)=NC(N)=NC2(C)C)cc1 -5.6%
COc1ccc(C2C(C(=O)c3ccco3)=C(O)C(=O)N2CCCn2ccnc2)c(OC)c1 (centres undefined) -6.9%
CN1C(=O)C2(C(C#N)=C(N)N(c3cc(Cl)cc(Cl)c3)C3=C2C(=O)CC(C)(C)C3)c2ccccc21 (centres undefined) 48.4%
COc1ccccc1OCC(=O)N1CCCC(Nc2ccc(C)c(C)c2)C1 (centres undefined) 16.3%
O=C(COc1cccc(C(F)(F)F)c1)Nc1ccc(S(=O)(=O)N2CCCC2)cc1 -5.9%
c1ccc(-c2nc(-c3ccccn3)no2)cc1 20.1%
COc1cc(C(O)P(=O)(OC2CCCCC2)c2ccc(N(C)C)cc2)cc(OC)c1OC (centres undefined) 0.5%
O=C(c1cccc(S(=O)(=O)N2CCCC2)c1)c1cccc(S(=O)(=O)N2CCCC2)c1 32.8%
Cc1nc(N2CCN(C(=O)CCC(=O)O)CC2)c2c(C)c(C)sc2n1 13.1%
O=C(/C=C/c1ccccc1)NC(=S)NNC(=O)c1cnccn1 20.5%
COc1ccc(S(=O)(=O)Nc2cc(OC)c(NC(=O)c3ccco3)cc2OC)cc1 19.5%
CCN(CC)c1ccc(/C=N/N2CCN(Cc3ccccc3Cl)CC2)cc1 4.7%
CC1=C([N+](=O)[O-])C(c2ccccc2Cl)NC(=O)N1C (centres undefined) 14.3%
O=C(CCCn1c(=S)[nH]c2cc3c(cc2c1=O)OCO3)N1CCN(c2ccc(F)cc2)CC1 27.2%
Cc1noc(C)c1C(=O)N1CCC2(CC1)Oc1ccc(F)cc1C(=O)C21CC(c2ccc(Cl)cc2)=NO1 (centres undefined) 13%
c1ccc(CCSc2nccn2-c2ccccc2)cc1 -141%
CCN(CC)S(=O)(=O)c1ccc(C)c(NC(=O)/C=C/c2cccs2)c1 -13.1%
COc1ccc(-c2cc(=O)oc3cc(OCC(=O)N4C[C@H]5C[C@@H](C4)c4cccc(=O)n4C5)ccc23)cc1 3.1%
Cc1ccc(NS(=O)(=O)c2cc(NC(=O)c3cc(=O)[nH]c(=O)[nH]3)ccc2Cl)c(C)c1 22.6%
Cc1ccc(C(=O)NCCNc2ccc([N+](=O)[O-])cc2C(F)(F)F)cc1 16.4%
COc1ccc(NC(=O)c2sc3nc(N4CCOCC4)c4c(c3c2N)CCCC4)c(OC)c1 30.8%
COc1ccc(/C=N/NC(=O)CC#N)cc1Oc1nc(Cl)ncc1F -4%
Cc1nc2sc(-c3ccccc3)cc2c(=O)n1N -41.2%
Cc1nn(-c2nc3ccccc3[nH]2)c(N)c1-c1ccccc1 -163%
C(=N\N(c1ccccc1)c1ccccc1)/c1ccc(N2CCOCC2)s1 11.6%
O=C(CNc1ccccc1)N/N=C/c1ccc([N+](=O)[O-])o1 46.1%
COc1ccc(N2CC(C(=O)N3CCN(c4ccccc4OC)CC3)CC2=O)cc1 (centres undefined) 12.7%
COc1ccc(OC)c(Cc2nnc(CCC(=O)NCc3nc4ccccc4s3)o2)c1 5.2%
O=C1c2ccccc2-n2c1nc1ccccc1c2=O 26.3%
O=C(CNC(=O)C1CCCCC1)NCc1ccco1 -3%
CCOC(=O)c1cccc(NC(=O)c2ccc(NC(=O)C3CCCO3)cc2)c1 (centres undefined) 5.8%
Cc1ccc(S(=O)(=O)NCC(=O)OCC(=O)c2ccc(Br)s2)cc1 -2.2%
CCn1cc(/C=C(\NC(=O)c2ccc(OC)cc2)C(=O)N2CCOCC2)c2ccccc21 11.3%
CCOCCCn1cnc2c(c1=O)c1nc3ccccc3nc1n2-c1ccc(C)cc1 24.1%
Cc1ccc(S(=O)(=O)Nc2ccccc2C(=O)N2CCN(C)CC2)cc1 4%
CCN(CC)c1ccc(S(=O)(=O)N2CCOCC2)cc1NC(=O)CN1CCN(Cc2ccccc2)CC1 -7.9%
Cc1ccc(N=C2C(=O)Nc3ccccc32)cc1 4%
CC(=C/c1ccccc1)/C=N/Nc1nc(N2CCOCC2)nc(N2CCOCC2)n1 -9.3%
Nc1nonc1C(=O)N/N=C/c1ccc(-c2cccc([N+](=O)[O-])c2)o1 19.7%
COc1ccc(S(=O)(=O)N(CC(=O)NCc2ccccn2)Cc2ccccc2)cc1 -13.2%
c1ccc2c(c1)nc(-c1ccncc1)n2CCNc1nc(CN2CCCCC2)cs1 18.5%
COc1ccc(/C=N/n2c(C)nc3ccccc3c2=O)cc1 -11.4%
CC(NC(=O)C1CCCO1)c1ccccc1 (centres undefined) 3.6%
C#CCOc1ccc(/C=C2/C(=O)NN(c3ccc(F)cc3)C2=O)cc1OC 9.7%
C/C(CC(=O)Nc1ccc(Cl)c(Cl)c1)=N\NC(N)=S -15.1%
O=C(OCCN=C1NS(=O)(=O)c2ccccc21)c1ccncc1 -0.9%
CC(=O)CSc1ncnc2sc3c(c12)CCC3 12.6%
O=C(O)c1cc(N/N=C/c2ccc3c(c2)OCO3)ccc1Cl -118%
COc1ccccc1COc1ccc2c(C)c(CC(=O)O)c(=O)oc2c1C 10.3%
CC(=O)c1c(C)oc2ccc(OCc3ccccc3)cc12 -10.9%
CCC(=O)N1CCN(c2nc(C)nc3sc(C)c(C)c23)CC1 8.8%
Cc1cc(NC(=O)CSc2ccc3nnc(-c4ccc(Cl)cc4)n3n2)no1 5.8%
CCn1c(CNc2ccc(Cl)cc2)nnc1SCC(=O)OC1CCCCC1 4.4%
O=C(CCc1nnc(CCCCc2ccccc2)o1)NCCc1cccnc1 24.2%
CC(=O)c1cccc(NC(=O)C2C3CCC(C3)C2C(=O)O)c1 (centres undefined) 4.1%
CC(C)C(NC(=O)C(NC(=O)C1O[C@@H]2OC(C)(C)O[C@@H]2[C@H]2OC(C)(C)O[C@@H]12)C(C)C)C(=O)O (some centres undefined) 20%
COc1ccc(NC(=O)c2cc([N+](=O)[O-])ccc2N2CCCCC2)cc1 -14.3%
Cc1oc(-c2ccccc2)nc1CSc1nc2c(c(=O)[nH]1)CCC2 30.8%
O=S(=O)(c1ccc(NCc2ccc(F)cc2)nc1)N1CCCC1 12.4%
O=C(CSc1nc2ccccc2c(=O)[nH]1)Nc1cccc([N+](=O)[O-])c1 19.4%
CC(CCc1ccco1)N(C)S(=O)(=O)c1csc(C(N)=O)c1 (centres undefined) 15%
CCCN1C(=O)/C(=C/c2c(N3CCNC(=O)C3CC(=O)OCC)nc3c(C)cccn3c2=O)SC1=S (centres undefined) 44.3%
CC(C)(C)C(=O)C[n+]1cccc(C(N)=O)c1 12.8%
